Laboratory results: PubChem BioAssay AID2284378 (EPA ToxCast)
Results filed as inconclusive are left out. Active and inactive are the calls of the source. Rule for the calls: active = hit-call score of the fitted dose curve at least 0.9, where 1 is the maximum; inconclusive = response in the unintended direction; inactive = score below 0.9.

Each molecule was assayed on frog Retinoid X Receptor beta (RXRb), gene 394278 (assay: ATG_frRXRb_EcoTox2: Attagene TRANS-FACTORIAL EcoTox-2 HepG2 Assay for frog Retinoid X Receptor beta (RXRb)).
Description: ATG_EcoTox2 is a cell-based, multiplexed assay created by modifying the existing Attagene TRANS-FACTORIAL system to include a panel of nuclear receptors from some or all the following species: human (Homo sapiens), african clawed frog (Xenopus laevis), rainbow trout (Oncorhynchus mykiss), japanese medaka (Oryzias latipes), and zebrafish (Danio rerio). The ECOTOX2-FACTORIAL format uses HepG2, a human liver cell line, with measurements taken at 24 hours after chemical dosing in a 24-well plate. ATG_frRXRb_EcoTox2 is one of 29 assay components calculated in the ATG_EcoTox2 assay. It is designed to make measurements of mRNA induction, a form of inducible reporter, as detected with fluorescence intensity signals by Reverse transcription polymerase chain reaction (RT-PCR) and Capillary electrophoresis technology.The assay endpoint ATG_frRXRb_EcoTox2 was analyzed in the positive analysis fitting direction relative to DMSO as the negative control and baseline of activity. Using a type of inducible reporter, measures of mRNA for gain-of-signal activity can be used to understand the reporter gene at the transcription factor-level as they relate to the gene RXRb. Furthermore, this assay endpoint can be referred to as a primary readout, because this assay has produced multiple assay endpoints where this one serves a reporter gene function. To generalize the intended target to other relatable targets, this assay endpoint is annotated to the nuclear receptor intended target family, where the subfamily is non-steroidal.
Human liver HepG2 cells are transiently transfected with multiple reporter transcription units (MRTUs) in 6-well plates using FuGene 6 reagent (Roche; 3 ml FuGene/1 mg DNA). The MRTU constructs are regulated by a cis-regulating element (promoter). Each RTU expresses a GAL4-UAS that regulates the transcription of a nearby target reporter gene sequence. A major difference between the CIS and TRANS system is that in CIS activities of endogenous TFs are measured, whereas the TRANS assay evaluates changes in activities of exogenous, chimeric NR-Gal4 proteins. […] At the end of 24 hour incubation, total RNA was isolated using TriZol reagent (Invitrogen). The isolated RNA is then reverse-transcribed using oligo(dT) primer and Mo-MLV reverse transcriptase (Invitrogen) with DNAse I (Ambion) treatment for 30 min. The one-tenth of the produced cDNA was amplified by PCR using Taq DNA polymerase (Invitrogen) and two reporter sequence-specific primers. The PCR products were fluorescently labeled by primer extension with 6-arboxyfluorescein (6-FAM) 5'-labeled reporter sequence-specific primer (2 min at 95 C, 20 s at 68 C and 10 min at 72 C) and these products were digested with 5U of HpaI (New England Biolabs) for 2h at 37 C. The fragments were purified using Qiaquick PCR columns (Qiagen), analyzed on an ABI 3130xL genetic analyzer (Applied Biosystems) with peak positions identified by using a set of X-rhodamine (ROX)-labeled MapMarker1000 molecular weight standards (BioVentures). The raw capillary electrophoresis data was processed using Attagraph software (Attagene).
With `CC(C)(Oc1ccc(Cl)cc1)C(=O)O` the outcome was “inactive”. With `C=C(c1ccc(C(=O)O)cc1)c1cc2c(cc1C)C(C)(C)CCC2(C)C` the AC50 was 0.00172 µM (active). With `CN(CCOc1ccc(CC2SC(=O)NC2=O)cc1)c1ccccn1` (centres undefined) the outcome was “inactive”. In the case of `C[C@@H]1C[C@H]2[C@@H]3CCC4=CC(=O)C=C[C@]4(C)[C@@]3(F)[C@@H](O)C[C@]2(C)[C@@]1(O)C(=O)COP(=O)(O)O`, the outcome is reported as “inactive”. For `CC(c1cc2ccccc2s1)N(O)C(N)=O` (centres undefined), the outcome was “inactive”. With `Cc1ccc(C)c(OCCCC(C)(C)C(=O)O)c1` the outcome was “inactive”. In the case of `CC(C)OC(=O)C(C)(C)Oc1ccc(C(=O)c2ccc(Cl)cc2)cc1`, the outcome is reported as “inactive”. In the case of `C[C@]12C=CC(=O)C=C1CC[C@@H]1[C@@H]2C(=O)C[C@@]2(C)[C@H]1CC[C@]2(O)C(=O)CO`, the outcome is reported as “inactive”. In the case of `Cc1cccc(Nc2cc(Cl)nc(SCC(=O)O)n2)c1C`, the AC50 is reported as 23.8 µM (active).
